PAX8 reporter – inhibitors of PAX8-driven TPO luciferase reporter, primary screen, RMG-I cells, single concentration. SteadyGlo, 24 h. 360,000 tested, 1.2% active. inhibition, % at 12.6 µM. AID 652154, 2013;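 active = mean replicate inhibition at least 60% with every replicate also reaching 60%; inconclusive = only one of the two criteria is met; inactive = mean below 60% and not all replicates reaching 60%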;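 also: luciferase light reporting Pax8 driven TPO promoter activity; plate controls were median of neutral control wells for no effect and mitoxantrone controls for full effect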
EBV LMP1 NFkB – EBV LMP1-driven NF-kappaB luciferase reporter inhibitors, primary screen, cell-based, luminescence, single point; LMP1-induced NF-kappaB luciferase reporter cells; inhibition, % at 12.5 µM; 350,000 tested, 0.69% active; AID 504558, 2011; in the data active = inhibition above about 41%; inconclusive = no clear call, values can overlap the other calls;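 also: 0% = neutral control wells and 100% = reference inhibitor control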
TROY signal inh – inhibitors of TROY-driven NF-kB signaling, primary screen, Q293 LMP1-TROYcd cells, NF-kB luciferase, uHTS. Q293 LMP1-TROYcd NF-kB luciferase reporter, 4 h. AID 1347056, 2019. inhibition, % at 10 µM. 360,000 tested, 0.98% active;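 active = compounds whose plate-normalised and pattern-corrected inhibition of the luciferase reporter signal at the single screening dose is 50% or more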
LGR2 antag – inhibitors of bursicon-induced LGR2 CRE-luciferase signal, primary screen, cell-based, HEK293, CRE-luciferase reporter, bursicon stimulation. Drosophila bursicon receptor LGR2 (rickets). bursicon-stimulated, 4 h. inhibition, % at 9.99 µM. 380,000 tested, 0.35% active. AID 720647, 2013;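 active = drop in luminescence signal, shown as inhibition above about 50% in the replicate tests, limit read from the data, passing the limit was not always enough; inconclusive = probably only some replicates passing the limit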;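 also: agonist challenge used bursicon conditioned medium at about half maximal strength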
TWEAK Fn14 block – inhibitors of TWEAK-Fn14 signaling, primary screen, luciferase reporter cells, uHTS. inhibition, % at 10 µM. AID 1159606, 2016. 360,000 tested, 2% active. TWEAK-stimulated Fn14 reporter cells, luciferase luminescence, 8 h; in the data active = inhibition above about 50%
EWS-Fli block – EWS/Fli-driven NR0B1 reporter inhibitors, primary screen, A673 cells, NR0B1 luciferase, luminescence, MLPCN library | viability-normalised | inhibition, % at 12.6 µM | 350,000 tested, 0.67% active;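 active = mean inhibition of at least 50% after viability correction, with every replicate also passing that limit; inconclusive = mean reaches 50% but only one of two replicates passes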;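 also: firefly luciferase signal divided by Alamar Blue viability fluorescence both relative to DMSO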
* marks the source's active call; other numbers are inactive results; ? = inconclusive; nt = no result shown; ! = not active in a repeat. Compounds with a hit are over-represented: about 3.2% of the library has one in this group of screens.

SMILES	PAX8 reporter	EBV LMP1 NFkB	TROY signal inh	LGR2 antag	TWEAK Fn14 block	EWS-Fli block
CCCC(=O)Nc1ccc2c(c1)C(=O)N(C)[C@@H]1CC[C@@H](CC(=O)O)O[C@@H]1CO2	-2	nt	nt	7	nt	-7
COc1cc(C(C)=O)ccc1OCC(O)CN1CCN(c2ccccc2)CC1 (configuration not stated)	5	4	-10	-10	-18	10
CCCNC(=O)C[C@H]1CC[C@@H]2[C@@H](COc3ccc(NC(=O)c4cscn4)cc3C(=O)N2C)O1	2	nt	nt	-23	nt	3
COC(=O)C1=CN(c2ccc(F)cc2)C(N)=C(C#N)C1c1cccc(F)c1 (configuration not stated)	18	nt	nt	7	nt	24
CCN1CCN(c2nc(-c3ccccc3Cl)nc3ccccc23)CC1	0	-3	-10	-3	68*	6
CCCC1=Nc2cc(C(=O)NCCCOCC)ccc2Sc2ccccc21	99*	12	21	nt	8	nt
COc1ccc(-n2c(N)c(C(=O)NCc3ccco3)c3nc4ccccc4nc32)cc1	nt	4	30	nt	66*	nt
c1ccc2c(c1)oc1c(Nc3ccc(CN4CCOCC4)cc3)ncnc12	nt	-19	52*	nt	75*	nt
N#Cc1c(N)n(CCc2ccc(F)cc2)c2nc3ccccc3nc12	nt	6	nt	nt	63*	nt
O=C(C[C@@H]1CC[C@@H]2[C@H](COC[C@H](O)CN2Cc2cccc(Cl)c2)O1)NCC1CCCCC1	-9	nt	nt	4	nt	-19
O=C(C[C@H]1CC[C@H]2[C@@H](COC[C@@H](O)CN2Cc2cccc(F)c2)O1)NCCc1ccncc1	1	nt	nt	7	nt	-4
CC(=O)Nc1ccc(-c2csc(Nc3cc(C)ccn3)n2)cc1	-101	-4	30	-15	50*	-29
C[C@@H]1CN([C@@H](C)CO)C(=O)Cc2cc(NS(=O)(=O)c3cccs3)ccc2O[C@H]1CN(C)C(=O)Nc1ccc(C(F)(F)F)cc1	13	nt	nt	-12	nt	8
O=C(N[C@H]1CC[C@@H](CCn2cc(-c3ccccn3)nn2)O[C@H]1CO)c1ccncc1	-8	nt	nt	0	nt	-5
C[C@H]1CN([C@@H](C)CO)C(=O)c2cc(NC(=O)Cc3ccccc3)ccc2O[C@@H]1CN(C)S(=O)(=O)c1ccc(Cl)cc1	1	nt	nt	-11	nt	11
C[C@@H]1CN([C@@H](C)CO)C(=O)Cc2cc(NC(=O)Nc3ccc4c(c3)OCO4)ccc2O[C@@H]1CN(C)S(=O)(=O)c1cn(C)cn1	-11	nt	nt	5	nt	2
O=C(Cc1ccccn1)NCC[C@H]1CC[C@H](NS(=O)(=O)c2ccccc2)[C@H](CO)O1	-3	nt	nt	4	nt	4
CN1CCN(CC(=O)Nc2cccc(S(=O)(=O)N(C)c3ccccc3)c2)CC1	13	74*	-5	nt	-2	2
O=C(Cc1coc2cc3c(cc12)CCC3)OCC(=O)N1CCCC1=O	-7	16	59*	2	83*	32
CCc1ccc(-c2nc(-c3ccncc3)no2)cc1	nt	16	34	nt	76*	nt
O=C(Nc1cccc(Cl)c1)Nc1ccnc(-c2cccnc2)n1	54	58*	17	16	53*	-18
Cc1c(C(=O)N2CCN(Cc3ccc4c(c3)OCO4)CC2)sc2ncnc(N3CCN(c4ccccc4F)CC3)c12	41	13	50	20	88*	12
CN(CCc1cn[nH]c1)Cc1nc(C(c2ccccc2)c2ccccc2)no1	144*	0	-5	-17	10	8
O=C1CSC(=S)N1c1cccc(O)c1	16	7	31	16	76*	0
CN(C)CC#Cc1ccc([C@@H]2[C@@H](CO)N3CCCCN(C(=O)C4CCC4)C[C@H]23)cc1	10	nt	nt	6	nt	7
SMILES	PAX8 reporter	EBV LMP1 NFkB	TROY signal inh	LGR2 antag	TWEAK Fn14 block	EWS-Fli block
Clc1ccc(-n2nnnc2Sc2ncnc3sccc23)cc1	nt	51*	70*	46	75*	nt
O=C(Nc1ccc(NC(=O)c2ccco2)nc1)c1ccco1	-7	45*	12	60*	74*	40
CCCSc1nsc(NC(=O)C(c2ccccc2)c2ccccc2)n1	nt	2	55*	nt	11	nt
C[C@@H]1CN([C@H](C)CO)C(=O)Cc2cc(NC(=O)Nc3ccc(C(F)(F)F)cc3)ccc2O[C@@H]1CN(C)Cc1ccc(-c2ccccc2)cc1	15	nt	nt	-2	nt	-9
CC(C)NC(=O)N(C)C[C@@H]1Oc2cc(C#CC3CC3)ccc2S(=O)(=O)N([C@H](C)CO)C[C@@H]1C	nt	nt	nt	5	nt	-3
C[C@H]1CCCCO[C@H](CN(C)C(=O)NC2CCCCC2)[C@@H](C)CN([C@@H](C)CO)C(=O)c2cc(NC(=O)NC3CCCCC3)ccc2O1	66*	nt	nt	0	nt	8
CC1(C)CC(NC(=O)COc2ccccc2Cl)CC(C)(C)N1	-104	5	75*	-2	78*	-9
O=C(CSc1nc2ccccc2c(=O)n1CCCN1CCOCC1)Nc1ccc(Br)cc1	19	49*	-12	-21	-16	-4
CCc1cc(Cl)c(OC)c(C(=O)NC[C@@H]2CCCN2CC)c1O	2	71*!	4	-1	-27	18
CC(C)Nc1nnc(SCC(=O)c2c(N)n(Cc3ccccc3)c(=O)n(C)c2=O)s1	nt	64*	-15	nt	19	nt
CCC(=O)Nc1ccc2nc(C3CC3)n(Cc3ccc(C(C)(C)C)cc3)c(=O)c2c1	-102	-31	75*	-63	66*	-11
CCC(=O)N1CC2(C1)[C@H](c1ccc(-c3ccc(F)cc3)cc1)[C@@H](CO)N2S(C)(=O)=O	7	nt	nt	-3	nt	0
CCOc1cccc(C(=O)Nc2nc(-c3ccc(S(=O)(=O)N4CCOCC4)cc3)cs2)c1	nt	25	50*	nt	36	nt
OC(CSc1c(Cl)cccc1Cl)CN1CCN(c2ccccc2F)CC1 (configuration not stated)	nt	-3	13	-20	9	nt
Cc1nn(Cc2ccc(Cl)c(Cl)c2)c(C)c1NC(=O)c1sc2ccccc2c1Cl	4	5	32	nt	58*	nt
CCOc1cc(/C=C2\C(=N)N3N=C(S(=O)(=O)CC)SC3=NC2=O)ccc1OC(=O)c1ccco1	-10	-4	-7	-10	2	4
Cc1csc(NC(=O)CSc2nnc(-c3ccncc3)n2C)n1	nt	4	20	20	0	nt
Cc1ccc(-n2c(C)cc(/C=C3\SC(=O)NC3=O)c2C)cc1	-233	-47	-49	-96	-13	-113
COc1ccc(/C=C2\CN(Cc3ccccc3)C/C(=C\c3ccc(OC)c(O)c3)C2=O)cc1O	90*	86*	5	33	2	62*

Compound activity deposited in PubChem by several laboratories.
